Assay results from PubChem BioAssay.

Test: stimulators of nuclear beta-catenin in C2C12, primary screen, imaging, WNT3A-conditioned medium, mouse C2C12, NPC library (AID 1117326); note: reference of the scale not given here
Conditions: stimulation, at 2 µM, stronger effect = higher value

SMILES | nuclear beta-catenin stimulation
CNNCc1ccc(C(=O)NC(C)C)cc1 | 1%
Nc1nc2c(ncn2CCC(CO)CO)c(=O)[nH]1 | 1.8%
O=C1CC2(CCCC2)CC(=O)N1CCNCC1COc2ccccc2O1 (centres undefined) | 0.6%
Cn1nnc2c(C(N)=O)ncn2c1=O | 0%
O=C1[C@H]2CCCC[C@H]2C(=O)N1CCCCN1CCN(c2nsc3ccccc23)CC1 | 1%
O=C(O)CCNC(=O)c1ccc(N=Nc2ccc(O)c(C(=O)O)c2)cc1 | 0.3%
CC(Oc1c(Cl)cccc1Cl)C1=NCCN1 (centres undefined) | 0.3%
CN1CCN(C2=Nc3cc(F)ccc3Cc3ccccc32)CC1 | -3%
COC(=O)C1=C(C)NC(C)=C(C(=O)OC(C)C)C1c1cccc2nonc12 (centres undefined) | 0.3%
CCOc1cc(N)c(Cl)cc1C(=O)NCC1CN(Cc2ccc(F)cc2)CCO1 (centres undefined) | 1.9%
O=c1c(-c2ccccc2)c1-c1ccccc1 | 22.6%
O=C1Nc2ccc(Cl)cc2[C@@](C#CC2CC2)(C(F)(F)F)O1 | 3.6%
Nc1nc(N)nc(-c2cc(Cl)ccc2Cl)n1 | 0.3%
OCCOCCN1CCN(C2=Nc3ccccc3Sc3ccccc32)CC1 | 2.1%
CC(=O)Nc1ccc(CC(=O)O)cc1 | 0.4%
O=c1[nH]cnc2c1ncn2[C@H]1CC[C@@H](CO)O1 | -0.4%
COC(=O)C1=C(C)NC(C)=C(C(=O)O[C@@H]2CCCN(Cc3ccccc3)C2)[C@@H]1c1cccc([N+](=O)[O-])c1 | 5.8%
Cc1c(O)cccc1C(=O)N[C@@H](CSc1ccccc1)[C@H](O)CN1C[C@H]2CCCC[C@H]2C[C@H]1C(=O)NC(C)(C)C | -1.9%
CCc1nn(CCCN2CCN(c3cccc(Cl)c3)CC2)c(=O)n1CCOc1ccccc1 | 3%
